From the supplement of paper PMC6555819

Legend:
Experiment in all cases: PBM binding z-score (relative to random genomic background probes); higher = stronger binding; sequences stand for … in GC…GCGATTGACAGCGTAGAATGAAGG
[1] = tested on: PPARg:RXRa DBDmut IVT, anti-RXR (DBD mutation: RXRa K156A/R161A, NR concentration 270 nM, RXRa partner concentration 90 nM)
Summary of the method: (§1)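 Ligand-free nuclear receptor dimers were applied to custom Agilent 4×180K protein-binding microarrays whose double-stranded probes carried direct-repeat seeds, single-nucleotide variants, half-site ablations and random human genomic background sequences in 34-nt variable regions. Incubation lasted 1 h. Binding z-scores were computed against the random background probes from regression-normalized fluorescence.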

[2] = tested on: PPARg:RXRa IVT, anti-PPARg (NR concentration 270 nM, RXRa partner concentration 90 nM)
Summary of the method: as §1

[3] = tested on: PPARg DBDmut:RXRa IVT, anti-PPARg (DBD mutation: PPARg1 K132A/R137A, NR concentration 270 nM, RXRa partner concentration 90 nM)
Summary of the method: as §1

[4] = tested on: PPARg DBDmut IVT, anti-PPARg (DBD mutation: PPARg1 K132A/R137A, NR concentration 270 nM)
Summary of the method: as §1

[5] = tested on: PPARg homodimer (NR concentration 180 nM)
Summary of the method: as §1

[6] = tested on: PXR:RXRa (NR concentration 270 nM, RXRa partner concentration 90 nM)
Summary of the method: as §1

[7] = tested on: PXR homodimer (NR concentration 270 nM)
Summary of the method: as §1

[8] = tested on: RARa:RXR (NR concentration 270 nM, RXRa partner concentration 90 nM)
Summary of the method: as §1

[9] = tested on: RARa homodimer (NR concentration 270 nM)
Summary of the method: as §1

[10] = tested on: RARb:RXRa (NR concentration 270 nM, RXRa partner concentration 90 nM)
Summary of the method: as §1

| Sequence | PBM binding z-score [1] | PBM binding z-score [2] | PBM binding z-score [3] | PBM binding z-score [4] | PBM binding z-score [5] | PBM binding z-score [6] | PBM binding z-score [7] | PBM binding z-score [8] | PBM binding z-score [9] | PBM binding z-score [10] |
| --- | --- | --- | --- | --- | --- | --- | --- | --- | --- | --- |
| CCGCCTAGGTCAGGGCCAGTATAGGAGGAACGTT | 0.73 | 1.29 | -1.13 | -2.07 | 0.393 | 0.629 | -0.663 | 1.47 | -0.0818 | 3.43 |
| TTGCCTAGGTCATTCAGGGGCCAGTATAGAAAGC | 1.9 | 2.33 | 0.195 | -0.447 | 2.69 | 2.63 | 0.107 | 4.21 | -0.129 | 3.93 |
| AGAATGAGGTTATTCAGATCAGGGAATTGCGGTC | 3.18 | 2.64 | 0.879 | 0.0193 | 0.501 | 1.8 | 0.717 | 1.98 | 0.495 | 1.68 |
| TCTTGTAGATCAAGCAGGTTAAGAATGCCTGAGT | 1.49 | 0.313 | -0.142 | 0.577 | -0.335 | 0.291 | -0.153 | 0.248 | -0.193 | 0.0521 |
| CGTCCAAGGTCATTGCTAGGTCAGTGAAAGCATT | 3.23 | 4.03 | -0.074 | -0.854 | 4.11 | 5.16 | 2.4 | 5.71 | 0.612 | 5.04 |
| TCGAGTAGCTTAGGGGCATTCAGAATGGCGTCGA | 0.336 | -0.404 | -0.673 | -0.923 | -0.986 | 0.0972 | -0.797 | 0.217 | -1.45 | 0.238 |
| CCTTACGGGTCAAAGTTATAGCACGGGTGGTACG | 1.88 | 3.45 | 0.255 | 0.0478 | 2.1 | 3.35 | 0.317 | 4.38 | 1 | 3.7 |
| AATACAGCGTCACTAGGCCAGAGTAGGTACGAAT | 0.487 | 1.5 | -0.275 | 0.0334 | -0.38 | -0.519 | -0.407 | -0.516 | -0.0306 | -0.113 |
| AGAACGAGGGCAATGATTTGATAGCACGGGTGGC | 3.4 | 2.89 | 0.782 | 0.14 | 0.437 | 0.447 | 0.328 | 0.36 | 0.605 | 1.95 |
| CAAACTAGGTCAAGGTTAAAGTCGGTTTGTGCCA | 8.28 | 8.73 | 1.13 | 0.568 | 2.77 | 3.05 | 0.428 | 3.41 | 0.337 | 4.2 |
| AGAATGAGGTTATTAAGATCATGGAATTGCGGTC | 3.59 | 3.1 | 0.789 | 1.06 | 0.459 | 1.53 | 1.15 | 1.53 | 0.293 | 1.36 |
| TAGACAGGGTCAAAGGCCAGAGTACGAATGTCGA | 0.674 | 3.81 | 1.39 | 0.376 | 1.55 | 4.13 | 0.121 | 5.65 | 0.0319 | 4.28 |
| CCAGACAGGTGAGAAGGTAACTCATCCTCGATTA | 1.17 | 0.6 | -0.78 | 0.324 | 0.757 | 0.375 | 0.22 | 0.525 | 0.718 | 0.607 |
| AGAACGATGGCAATGAGTTGATAGCACGGGTGGC | -0.597 | -0.751 | 0.0197 | -0.258 | -0.596 | -0.563 | -0.0123 | -0.325 | -0.149 | -0.604 |
| TTACCATGGTGAAAGGTCGTTGATGCACGCCTTG | 0.72 | 2.89 | 0.347 | -0.209 | 0.983 | 2.74 | 0.676 | 3.2 | -0.159 | 1.94 |
| TCATATAGGTAATACAGGTGACAGTCGGCATCTA | 4.18 | 3.85 | 1.35 | 1.53 | 1.04 | 0.765 | 0.723 | 1 | 1.35 | 0.683 |
| CCTTACGGGTCACTCCTGGTTATAGCATCGGAGT | 2.58 | 3.35 | 0.273 | -0.731 | 1.77 | 2.67 | 0.0261 | 3.18 | 0.288 | 3.55 |
| ACAGACAGCTGAGTGAAGGTAACTCAGCTGGACG | -0.835 | -0.364 | -0.856 | -0.718 | -1.12 | -0.593 | -0.603 | -0.513 | -0.693 | -0.274 |
| CTCGAAAGGTCGGCTGAGGTGAGTATACGGATAA | -0.0166 | 1 | -0.0144 | -0.891 | 1.16 | 4.09 | -0.42 | 3.02 | -0.275 | 3.56 |
| TAGCCTAGGTCAATCAGGGGCCAGTATAGAAAGC | 1.74 | 2.75 | -0.205 | 0.00211 | 1.32 | 2.04 | -0.411 | 3.2 | -0.673 | 3.89 |
| TCAATGAGGTTATAAGATCAGGGAACGTTGCAAA | 2.23 | 0.886 | -0.23 | 0.398 | 0.29 | 0.939 | -0.134 | 1.47 | 0.789 | 1.31 |
| GATTGTAGATCAAGGTTAAGAAAGACTAAGCTAA | 1.55 | 1.67 | -0.436 | -0.166 | -0.088 | 0.443 | -0.271 | 0.732 | -0.134 | 0.406 |
| GCTATTAGTTTAAAGGGCAACCGAATGATTCTCG | 1.27 | 1.31 | 0.587 | 0.575 | 1.43 | 1.09 | 0.349 | 1.28 | 0.262 | 2.09 |
| CCTCGGAGGACAGAAGGTTAGAGCTGTCCGCTTT | -0.501 | -0.792 | -1.88 | -2.87 | -0.233 | -0.354 | -0.764 | 0.0468 | -1.07 | 1.12 |
| ATAACAAGGTGATCGTGAGGTCGTTGATACTAAC | 1.16 | 1.89 | 1.52 | 0.304 | 0.85 | 3.06 | 1.63 | 2.01 | 0.293 | 1.51 |
